Common to all, as to test: NCI-60 one-dose screen, 48 h (100 = growth as untreated, 0 = no growth, -100 = all killed)
Settings in all cases: 10 µM unless noted

Assay [1] concerns DU-145 prostate.
Assay [2] concerns K-562 leukemia.
For assay [3], the system named is MALME-3M melanoma.
Assay [4] concerns MDA-MB-231 breast.
Assay [5] concerns RXF 393 renal.
The subject of assay [6] is SF-268 CNS.
The test system of assay [7] is SF-295 CNS.
Assay [8] deals with SF-539 CNS.
The subject of assay [9] is UACC-257 melanoma.
Assay [10] deals with M14 melanoma.
Assay [11] relates to HCT-15 colon.
Assay [12] relates to HT29 colon.
The subject of assay [13] is SNB-75 CNS.
In assay [14] the test system is SNB-19 CNS.
The test system of assay [15] is U251 CNS.
Assay [16] relates to PC-3 prostate.
Assay [17] has as its system SK-MEL-5 melanoma.
Assay [18] has as its system UACC-62 melanoma.
For assay [19], the system named is LOX IMVI melanoma.
Assay [20] has as its system SK-MEL-28 melanoma.

The panel holds about 83,000 compounds, 20% with a hit somewhere; the sample as a whole holds those more often.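 Step 1: grow cells in 96-well plates. Step 2: add test compound at a single concentration. Step 3: incubate 48 h. Step 4: record percent growth.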 A number with no mark means an inactive call. Active and inactive are the calls of the source. The calls were made as follows: active = growth percent below 10; inactive = the rest.

The results in this text go back to PubChem BioAssay (NCI).

As for `C/C(=C(/c1ccc(Cl)cc1)c1ccc(OCCN2CCCCCC2)cc1)c1ccccc1`, the growth was 83.5% in assay [1]; 22.7% in [2]; 81.7% in assay [3]; 86.9% in assay [4]; 81.4% in [5]; 93% in [6]. The growth in assay [7] was 86.4%; in [8], 72.4%; in [9], 92.2%; in assay [10], 81.4%; in [11], 20.3%; in assay [12], 8.45% (active). In addition, the growth in assay [13] was 88.4%; in assay [14] it was 88.4%; in assay [15], 73.1%; in [16], 69.3%; in assay [17] it was 69.5%; in assay [18] it was 90%. Besides, in assay [19], the growth is 62.6%.
Consider `O=c1[nH]c([C@@H]2CCCN2)nc2c1oc1ccc(Cl)cc12`, for which the growth in assay [1] is 73.1%; in [2], 43%; in assay [3] it was 64.2%; in assay [4] it was 67.3%; in [5], 72.4%; in assay [6], 65.2%. Also, the growth in [7] is 52.7%; in [8], 12.6%; in assay [9], 64.6%; in assay [10] it was 53.6%; in assay [11] it was 66.3%; in [12], 43.9%. Besides, the growth in [13] was 7.8% (active); in assay [14], 74.8%; in [15], 42.6%; in assay [16], 58%; in assay [17], 51.2%; in assay [18], 78.5%.
`COC(=O)c1ccc2c(C(=Nc3ccc(N(C)C(=O)CN4CCN(C)CC4)cc3)c3ccccc3)c(O)[nH]c2c1`: the growth in assay [1] is 78.3%; in [2] it was 3.75% (active); in [3], 54.2%; in [4], 54.8%; in assay [5], 15.1%; in assay [6] it was 42.8%. For the same compound, the growth is 84.1% in assay [7]; 36.1% in assay [8]; 23% in assay [9]; 50.9% in assay [10]; 65.9% in assay [11]; 8.01% (active) in assay [12]. Also, the growth in [13] is 18%; in [14] it was 67.9%; in assay [15], 45.4%; in assay [16] it was 67.9%; in assay [17] it was 68%; in assay [18] it was 90.2%. Further, the growth is 33.6% in assay [19] and 74.5% in assay [20].
As for `CO[C@H](C(=O)N[C@@H](CCCCNC(=O)OCc1ccccc1)C(=O)OC(C)(C)C)[C@@H]1Cc2cc3cc(OC4CC(OC5CC(O)C(O)C(C)O5)C(O)C(C)O4)c(C)c(O)c3c(O)c2C(=O)[C@H]1OC1CC(OC2CC(OC3CC(C)(O)C(O)C(C)O3)C(O)C(C)O2)C(O)C(C)O1` (stereo not given in full), the growth in [1] is 26.5%; in assay [2] it was 5.35% (active); in [3], -69.4% (active); in [4] it was -71.8% (active); in assay [5] it was -85.9% (active); in assay [6], -61.5% (active). Further, the growth in [7] was -89.5% (active); in [8] it was -32% (active); in assay [9], -5.47% (active); in assay [10] it was -69.8% (active); in assay [11], 26.6%; in [12] it was 2.05% (active). Besides, the growth is -94.3% (active) in [13]; -51.6% (active) in [14]; -82.3% (active) in [15]; 3.14% (active) in assay [16]; -97.7% (active) in assay [17]; -62.7% (active) in assay [18]. In addition, in [19], the growth was -62.8% (active).
For the compound `O=C(O)C1(Cc2cccc(Nc3nccs3)n2)CCC(Oc2cccc(Cl)c2F)CC1` (stereo not given), the growth in [1] was 70.2%; in [2], 33.9%; in [3], 77.5%; in assay [4], 77.5%; in assay [5], 82.1%; in assay [6], 61.6%. Also, the growth was 71.5% in [7]; 89.2% in assay [8]; 49.6% in [9]; 58% in assay [10]; 70.7% in assay [11]; 62.8% in assay [12]. Further, the growth was 95.5% in assay [13]; 75.4% in assay [14]; 60.8% in [15]; 71.3% in assay [16]; 70.3% in [17]; 61.8% in [18]. For the same compound, the growth in assay [19] is 74.6%.
In the case of `Cc1ncc(-c2ccnc(Nc3ccc(S(C)(=O)=O)cc3)n2)n1C(C)C`, the growth is 4.62% (active) in [1]; 3.66% (active) in [2]; -47.7% (active) in assay [3]; -8.39% (active) in assay [4]; -50.9% (active) in [5]; 3.67% (active) in assay [6]. Also, the growth in assay [7] is -0.591% (active); in assay [8], -65.4% (active); in assay [9], -28.3% (active); in assay [10], -74.5% (active); in assay [11], 1.34% (active); in assay [12], -16.6% (active). Further, the growth in [13] was -37.9% (active); in assay [14] it was 7.36% (active); in [15], 3.47% (active); in assay [16] it was -11.1% (active); in [17] it was -55.5% (active); in assay [18], -71.5% (active). The growth was 3.16% (active) in [19] and -41.8% (active) in [20].
Regarding `O=C(/C=C/c1ccc2c(c1)OCO2)c1c(O)c2ccccc2oc1=O`, the growth was 109% in assay [1]; 69.4% in assay [2]; 101% in [3]; 103% in assay [4]; 135% in [5]; 93.6% in assay [6]. Besides, the growth in assay [7] was 100%; in assay [8], 105%; in assay [9] it was 78.1%; in assay [10], 94.9%; in [11] it was 97.1%; in [12] it was 96.6%. Further, the growth in [13] is 87.7%; in assay [14], 115%; in assay [15], 101%; in assay [16], 95.9%; in [17] it was 111%; in [18] it was 96.7%. Besides, the growth in [19] was 94.6%; in assay [20] it was 112%.
Turning to `COc1ccc(F)c(F)c1C(=O)c1cnc(NC2CCN(S(C)(=O)=O)CC2)nc1N`, the growth is 10.3% in assay [1]; 5.89% (active) in assay [2]; -28.3% (active) in assay [3]; 2.97% (active) in assay [4]; -62% (active) in assay [5]; 6.42% (active) in [6]. For the same compound, the growth in assay [7] is 8.69% (active); in [8], -33.8% (active); in [9], -28% (active); in assay [10], -23.6% (active); in [11], 3.08% (active); in assay [12], -25.5% (active). Besides, the growth in assay [13] was -66.1% (active); in [14] it was 12.6%; in assay [15], 0.678% (active); in [16] it was 0.205% (active); in assay [17], -42.1% (active); in [18], -44.5% (active). Besides, the growth in [19] was 6.39% (active); in assay [20], -35.3% (active).
